Test results reported in article PMC7826789 (International Journal of Molecular Sciences, 2021).

Tests used:
Details in all cases: Compound Concentration (nM):1000
[1] = system: PAK1
[2] = system: PAK2
[3] = system: PAK3
[4] = system: PAK4
[5] = system: PAK6
[6] = system: PAK7
[7] = system: T1, PCTK1
T1 construct: gene CDK16

[8] = system: T2, PCTK2
T2 construct: gene CDK17

[9] = system: T3, PCTK3
T3 construct: gene CDK18

[10] = system: PDGFRA
[11] = system: PDGFRB
[12] = system: PDPK1
[13] = system: T4, PFCDPK1(P.falciparum)
T4 construct: gene CDPK1

[14] = system: T5, PFPK5(P.falciparum)
T5 construct: gene MAL13P1.279

[15] = system: T6, PFTAIRE2
T6 construct: gene CDK15

[16] = system: T7, PFTK1
T7 construct: gene CDK14

[17] = system: PHKG1
[18] = system: PHKG2
[19] = system: PIK3C2B
[20] = system: PIK3C2G
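Note: KINOMEscan scanMAX binding as percent activity remaining versus control; lower means stronger binding.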

| Compound | Percent Control [1] | Percent Control [2] | Percent Control [3] | Percent Control [4] | Percent Control [5] | Percent Control [6] | Percent Control [7] | Percent Control [8] | Percent Control [9] | Percent Control [10] | Percent Control [11] | Percent Control [12] | Percent Control [13] | Percent Control [14] | Percent Control [15] | Percent Control [16] | Percent Control [17] | Percent Control [18] | Percent Control [19] | Percent Control [20] |
| --- | --- | --- | --- | --- | --- | --- | --- | --- | --- | --- | --- | --- | --- | --- | --- | --- | --- | --- | --- | --- |
| COc1cc2ncnc(Nc3ccc4c(cnn4Cc4ccccc4)c3)c2cc1OC.Cl [GW282449A] | 100% | 100% | 30% | 100% | 100% | 100% | 100% | 100% | 100% | 83% | 100% | 100% | 57% | 100% | 100% | 100% | 100% | 100% | 100% | 97% |
| NS(=O)(=O)c1ccc(N/N=C2\C(=O)Nc3ccc(C(=O)NCc4ccncc4)cc32)cc1 [GW300657X] | 100% | 100% | 63% | 100% | 81% | 87% | 0.2% | 22% | 68% | 27% | 74% | 65% | 85% | 57% | 49% | 73% | 100% | 70% | 100% | 86% |
| CC(C)COC(=O)c1ccc2c(c1)/C(=C/Nc1ccc(S(N)(=O)=O)cc1)C(=O)N2 [GW416981X] | 100% | 100% | 100% | 100% | 100% | 97% | 0.6% | 16% | 60% | 55% | 57% | 55% | 71% | 100% | 75% | 89% | 100% | 54% | 100% | 97% |
| CN(C)c1cc2c(Nc3ccc4c(cnn4Cc4ccccc4)c3)ncnc2cn1 [GW282974X] | 89% | 79% | 26% | 98% | 87% | 88% | 87% | 100% | 100% | 100% | 98% | 100% | 32% | 94% | 79% | 100% | 91% | 83% | 35% | 89% |
| Cl.O=C(Nc1ccc(Oc2ccc3[nH]c(NC(=O)c4ccccc4)nc3c2)cc1)Nc1cc(C(F)(F)F)ccc1F [GW709042A] | 93% | 90% | 5.9% | 100% | 96% | 100% | 100% | 100% | 96% | 35% | 1.2% | 100% | 100% | 100% | 100% | 97% | 100% | 100% | 100% | 97% |
